FMDV inh: foot and mouth disease virus antiviral activity. FMDV antiviral cell-based qHTS. Potency, µM (highest dose often 57.9 µM), for the others: top-dose activity change, negative = inhibition, most hits filed as inhibitors. 410,000 tested, 1.2% active; calls by dose curve; tested in HEK293T cells; note: read-out not given here; potency is the fitted concentration of half-maximal effect; % is set by controls: 0 for no effect and ±100 for the full control effect; nearly all actives have a fitted effect of over 45% in size
Sm TGR inh: S. mansoni TGR enzyme inhibition | purified TGR, DTNB reduction, TNB absorbance 405 nm | Potency, µM (doses to about 114 µM), without a hit: at the highest dose activity change, negative = inhibition, actives largely listed as inhibitors | 360,000 tested, 3% active; active = well fitted inhibition curve with a large enough effect; inconclusive = small, poorly fitted or top-dose-only effect; inactive = no such curve, though single readings can be large or run the other way; note: potency is the fitted concentration of half-maximal effect; % is set by controls: 0 for no effect and ±100 for the full control effect; nearly all actives have a fitted effect of over 60% in size
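First, TGR (20 nM dispensed) and NADPH were mixed with compound. Second, a 15 min room-temperature incubation followed. Third, further NADPH and then DTNB were added to start the reaction. Finally, TNB absorbance was monitored kinetically.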
Cycloheximide cs: affects cycloheximide protein synthesis inhibition readout, counter-screen. cell reporter, cycloheximide protein synthesis inhibition counterscreen. max response, %. 300,000 tested, 12% active. AID 2314; in the data active = max response mostly above about 13%, no sharp cut-off; inactive = mostly below about 14%; note: read at 38.3 µM for the half of the compounds with a filed dose; 0% is about no effect
Shiga toxin inh: Shiga toxin inhibition. AID 2315. Vero cells, Shiga toxin protein synthesis inhibition reporter. 290,000 tested, 9.2% active. inhibition, % at 38.7 µM; in the data active = inhibition mostly above about 28%, no sharp cut-off; inactive = mostly below about 43%; note: 0% is about no effect
* hit, by the source's call; i = inactive; ? = inconclusive; nt = no result given. Shown are actives, neighbours in structure and some others; about 12% of the full set was active somewhere.

SMILES	FMDV inh	Sm TGR inh	Cycloheximide cs	Shiga toxin inh
S=C(NCCc1ccccn1)Nc1ccc(Cl)cc1Cl	60%	1%	14*	42
C=CCN(C(=O)c1oc2c(Cl)cc(C)cc2c1C)C1CCS(=O)(=O)C1 (stereo not given)	6%	0%	60*	60*
CC1Cn2c(C(=O)NCCc3ccc(Cl)cc3)cc3cccc(c32)S1 (stereo not given)	-21%	5%	nt	nt
O=C(COCc1cc(-c2ccc3c(c2)OCO3)on1)Nc1cccnc1Cl	33%	3%	25*	29
Cn1c(=O)c2c(nc(SCC(=O)Nc3ccc(F)cc3)n2Cc2ccccc2F)n(C)c1=O	-15%	-5%	nt	nt
COc1ccc(-n2c(COc3cccc4ccccc34)nnc2SCC#N)cc1	-20%	-7%	1	14
COc1ccc2[nH]c(=O)c(CN(C(=O)c3cccc(Cl)c3)c3ccccc3C)cc2c1	2%	-6%	nt	nt
CCOC(=O)c1noc2nc(C)n(CC(=O)Nc3ccc(OC)c(Cl)c3)c(=O)c12	0%	2%	nt	nt
O=C(NNc1ccccc1[N+](=O)[O-])Nc1cccc(Cl)c1	-2%	-30%	47*	81*
COc1ccc(C(=O)NC(=S)Nc2ccc(S(N)(=O)=O)cc2)cc1	26%	?	18*	35
Cc1cc(/C=C2\SC(=S)NC2=O)c(C)n1-c1ccc(O)cc1	-2%	-27%	38*	52*
CCOC(=O)Cn1c(-c2ccc(Cl)nc2)nc2ccccc21	-21%	10%	-3	16
CCN(Cc1ccccc1)c1ncnc2c1nnn2C	0%	12%	nt	nt
CCCCNC(=O)c1cc(-c2ccc(F)cc2)on1	71%	-4%	35*	52*
Cc1cc(Oc2nnnn2-c2ccccc2)ccc1Cl	46%	5%	30*	42
Brc1cccc(-c2n[nH]c(-c3ccccc3)n2)c1	4%	10%	64*	146*
CCCNC(=O)c1nn2cc(Br)cnc2c1Cl	0%	6%	20	-2
COc1ccc2nc(NC(=O)C3CCN(C(=O)c4ccco4)CC3)sc2c1	11%	-7%	36*	144*
ClC(=C\c1ccccc1)/C=N/N1CCN(c2ccccn2)CC1	12%	1%	33*	53*
Cc1cccc(N2CCN(Cc3nnc(-c4ccc5c(c4)OCO5)o3)CC2)c1C	2%	-3%	nt	nt
O=C(NNC(=O)c1cccs1)c1ccc(Cl)c([N+](=O)[O-])c1	-13%	-6%	-1	-2
CCCCCOC(=O)c1ccc(OC(=O)c2cncc(Br)c2)cc1	nt	9%	21*	27
CCN(CC(=O)Nc1ccc2c(c1)OCCO2)C(=O)/C=C/c1cccc(OC)c1OC	31%	1%	nt	nt
Cc1nc(Cl)cc(N/N=C/c2ccc(O)cc2)n1	23%	1%	19*	49*
Cc1ccc(N(CC(=O)NCCc2ccc(Cl)cc2)S(=O)(=O)N(C)C)cc1	0%	-1%	nt	nt
SMILES	FMDV inh	Sm TGR inh	Cycloheximide cs	Shiga toxin inh
Cc1ccc(Nc2ncnc(N)n2)cc1	20%	34%	36*	50*
Cc1ccc(NC(=O)c2cccc(NC(=O)/C=C/c3ccco3)c2)cc1C	8%	45µM*	57*	137*
COc1ccccc1C(=O)NC1(C(F)(F)F)C(=O)Nc2c1c(=O)[nH]c(=O)n2-c1ccccc1 (stereo not given)	-6%	10%	nt	nt
CN(C)c1ccc(/C=C/c2ccc3ccccc3n2)cc1	6.3µM*	?	-5	-19
O=C(Nc1ccccc1NC(=O)NC1CCCCC1)NC1CCCCC1	54%	0%	27*	35
O=C(CCOc1ccccc1)N(Cc1cccnc1)c1nc2c(F)cccc2s1	-18%	2.2µM*	nt	nt
Cc1cccc(C)c1-n1ncc(C(=O)N2CCN(c3ncccn3)CC2)c1C1CCN(C(=O)OC(C)(C)C)CC1	0%	1%	nt	nt
COc1ccc(-c2nnc(-c3ccc(N)cc3)o2)cc1	46%	1%	44*	62*
CCCc1cc(F)c(S(=O)(=O)N2CCN(S(=O)(=O)c3ccc4c(c3)OCCO4)CC2)cc1F	nt	nt	-5	-8
Cn1cnc([N+](=O)[O-])c1Sc1ncnc2nc[nH]c12	?	10µM*	0	0
O=c1cc(-c2cccc(F)c2)[nH]c2cc(Cl)ccc12	nt	nt	-4	i
CCSc1nnc(NC(=O)c2cccc3ccccc23)s1	-13%	5%	-1	-4
COc1ccc(/C(N)=N/OC(=O)c2cccc([N+](=O)[O-])c2C)cc1	4%	nt	-2	33
COc1ccc(C(=O)CSc2nc(C)cc(C)n2)cc1C	12%	-20%	6	12
COc1ccc(C(=O)Nc2cccc(NC(C)=O)c2)cc1	18%	nt	nt	nt
Cc1ccccc1CN1C(=O)C(C)S/C1=N/N=C/c1ccco1 (stereo not given)	-16%	25µM*	0	47

Screening data (PubChem)
